PubChem BioAssay (NCATS)
Inconclusive results are not listed. Entries that show only a call come without a potency. Activity calls are given as the source filed them. The call rests on the fitted dose curve; in most records, active means well fitted inhibition curve with a large enough effect; inconclusive means small, poorly fitted or top-dose-only effect; inactive means flat fitted curve, though single readings scatter.
Potency means the concentration at half of the fitted maximal effect.

The compounds below were run against Ubiquitin carboxyl-terminal hydrolase 1 (Homo sapiens) (UniProt O94782) (assay: Inhibitors of USP1/UAF1: Pilot qHTS (AID 504865; further: nearly all actives have a fitted effect of over 35% in size)). Conditions: purified USP1/UAF1, Ub-rhodamine cleavage fluorescence; series mostly up to 114 µM.
Chain of Ubiquitin carboxyl-terminal hydrolase 1 (Homo sapiens) (O94782 whole entry, looked up): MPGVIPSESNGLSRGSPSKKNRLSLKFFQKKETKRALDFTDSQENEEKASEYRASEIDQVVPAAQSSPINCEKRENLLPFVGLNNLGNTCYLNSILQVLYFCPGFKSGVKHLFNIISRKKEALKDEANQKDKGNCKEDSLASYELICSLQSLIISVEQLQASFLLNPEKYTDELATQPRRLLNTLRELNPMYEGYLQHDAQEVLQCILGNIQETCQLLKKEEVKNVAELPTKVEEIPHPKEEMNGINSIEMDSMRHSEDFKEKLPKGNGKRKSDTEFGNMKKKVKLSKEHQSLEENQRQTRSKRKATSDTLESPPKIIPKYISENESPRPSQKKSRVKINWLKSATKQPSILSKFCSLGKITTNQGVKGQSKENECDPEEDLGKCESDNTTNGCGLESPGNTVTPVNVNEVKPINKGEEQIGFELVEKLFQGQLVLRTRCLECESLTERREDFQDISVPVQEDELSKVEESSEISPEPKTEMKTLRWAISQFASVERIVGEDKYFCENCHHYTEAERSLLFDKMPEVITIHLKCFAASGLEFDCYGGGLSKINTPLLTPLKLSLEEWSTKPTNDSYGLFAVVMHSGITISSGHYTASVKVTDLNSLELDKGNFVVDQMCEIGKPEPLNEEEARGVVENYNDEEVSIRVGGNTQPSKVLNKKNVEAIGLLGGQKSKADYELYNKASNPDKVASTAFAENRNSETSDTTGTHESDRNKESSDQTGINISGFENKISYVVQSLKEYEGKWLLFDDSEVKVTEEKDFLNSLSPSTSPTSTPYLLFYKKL
Procedure, shortened: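 In 50mM HEPES pH 7.8 containing 0.5mM EDTA, 1mM TCEP, 0.1 mg/ml BSA and 0.01% Tween-20, 1nM USP1/UAF1 is exposed to compound for 15 min, then Ub-Rho (150nM final) is added and fluorescence is read over time.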
With `O=C(O)CCC/C=C\C[C@@H]1[C@@H](/C=C/[C@@H](O)COc2cccc(C(F)(F)F)c2)[C@H](O)C[C@@H]1O` the Potency was “inactive”.
For `CC(CC=O)CCCC(C)(C)O` (stereo not given), the Potency was “inactive”.
With `CC(C)OC(=O)Nc1ccc2nc(-c3cscn3)[nH]c2c1` the Potency was “inactive”.
`CC1CC(O)CC(C)(C)C1` (stereo not given) was tested, and the Potency was “inactive”.
In the case of `NC(=O)CC[C@@H]1NC(=O)[C@H](Cc2ccccc2)NC(=O)[C@H](Cc2ccc(O)cc2)NC(=O)[C@@H](N)CSSC[C@@H](C(=O)N2CCC[C@H]2C(=O)N[C@@H](CCCN=C(N)N)C(=O)NCC(N)=O)NC(=O)[C@H](CC(N)=O)NC1=O`, the Potency is reported as “inactive”.
For `CN1C(C(=O)Nc2ccccn2)C(=O)c2sc(Cl)cc2S1(=O)=O` (stereo not given), the Potency was “inactive”.
With `CC(C)=CCC/C(C)=C/CC/C(C)=C/CC/C=C(\C)CC/C=C(\C)CCC=C(C)C` the Potency was “inactive”.
`CN(C)CCC=C1c2ccccc2C(C)(C)c2ccccc21` was tested, and the Potency was 56.2 µM (active).
For `CNC(=O)C[C@@H](N)C(=O)N[C@@H](C(=O)N[C@@H]1C(=O)N2[C@@H]1SC(C)(C)[C@@H]2C(=O)O)c1ccc(O)cc1`, the Potency was “inactive”.
For `CN=C1C=CC(=C(c2ccc(N(C)C)cc2)c2ccc(N(C)C)cc2)C=C1`, the Potency was 20 µM (active).
For `O=C(O)COc1ccc(CCNS(=O)(=O)c2ccccc2)s1`, the Potency was “inactive”.
With `O=S(=O)(O)CC(S)CS` (stereo not given) the Potency was “inactive”.
`CCOc1ccc(S(=O)(=O)O)c2cccnc12` was tested, and the Potency was “inactive”.
In the case of `CCN(CC)CCOc1ccccc1OC`, the Potency is reported as “inactive”.
With `CC(C)(COP(=O)(O)OP(=O)(O)OC[C@H]1O[C@@H](n2cnc3c(N)ncnc32)[C@H](O)[C@@H]1OP(=O)(O)O)C(O)C(=O)NCCC(=O)NCCS` (stereo not given in full) the Potency was “inactive”.
